target: EAPP; test: pooled miR-30 sensor sort-seq; sequence = guide strand; conditions: shRNA
Note: reference of the scale not given here.

| Sequence | sensor-assay potency score (higher = more potent) |
| --- | --- |
| TATATATCATCGTAGTACCTTG | -0.621 |
| TCATCGTAGTACCTTGTCGGAG | -1.04 |
| TTTCTTCCACATCTGTCTCTGC | -0.196 |
| TACTGCTCTGTCTTCATCCTCG | 0.413 |
| TTCCACATCTGTCTCTGCCTTC | 0.205 |

target: EBNA1BP2; test: as above; conditions: shRNA

| Sequence | sensor-assay potency score (higher = more potent) |
| --- | --- |
| TACATCATCATAGCTCTCCCGA | -0.31 |
| TTTCTTAATAGCATTCATCATA | -1.2 |
| TTAGTCTGCAGCTTCTGTCGAA | 0.0417 |
| TTCTGGATCAACAGCTTTCTGG | -1.11 |
| TAGTCTGCAGCTTCTGTCGAAT | -0.943 |
| TCATCTTCTCTCTTGTTCGTTT | -0.122 |
| TAGAAACTCATCTCTCGCTGGA | 0.612 |
| ATCAACAGCTTTCTGGTCCTTG | -0.301 |
| TTCATCTTCTCTCTTGTTCGTT | 0.27 |
| TATTTGACCCTTTCTTGCCAGG | -1.16 |
| TATACCGTCGTTTAGCACTGGG | -0.643 |
| ATAGAAACTCATCTCTCGCTGG | 0.115 |
